Assay results from PubChem BioAssay AID602350 (Broad Institute, 2012).
Entries with a potency or affinity are not part of this list. The source made the active and inactive calls.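 The calls were made as follows: active = absorbance falls by 30% or more versus neutral controls, with a potency fitted within twice the top valid dose; inconclusive = no clear call, values can overlap the other calls; inactive = change opposite to expected direction, plus the rest.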

biological target: Protein disulfide-isomerase (Homo sapiens) (UniProt P07237); assay: inhibition of PDI-driven insulin aggregation – biochemical, turbidity, absorbance, cherry-picked samples, dose response (AID 602350); conditions: recombinant PDI insulin aggregation, absorbance 650 nm, 90 min; series mostly up to 19.5 µM
Sequence (P07237 whole entry, looked up): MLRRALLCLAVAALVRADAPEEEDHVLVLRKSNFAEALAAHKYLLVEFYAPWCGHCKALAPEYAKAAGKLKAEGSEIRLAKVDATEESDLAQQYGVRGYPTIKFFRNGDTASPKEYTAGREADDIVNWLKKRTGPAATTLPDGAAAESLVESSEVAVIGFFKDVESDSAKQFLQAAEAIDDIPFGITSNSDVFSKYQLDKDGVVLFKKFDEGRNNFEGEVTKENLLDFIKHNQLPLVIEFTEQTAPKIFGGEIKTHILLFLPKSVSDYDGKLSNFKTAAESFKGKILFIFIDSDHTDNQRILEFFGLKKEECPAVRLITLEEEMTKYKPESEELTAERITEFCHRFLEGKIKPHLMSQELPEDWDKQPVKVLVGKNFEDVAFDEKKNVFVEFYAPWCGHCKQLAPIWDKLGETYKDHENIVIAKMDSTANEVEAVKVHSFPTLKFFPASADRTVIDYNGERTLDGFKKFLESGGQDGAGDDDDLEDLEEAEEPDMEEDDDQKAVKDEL

Row | SMILES | outcome
1 | CCOC(C(=O)OCCCN(CC)CC)(c1ccccc1)c1ccccc1 | inactive
2 | C[C@H]1CCCC(=O)CCCCCc2cc(O)cc(O)c2C(=O)O1 | inactive
3 | NC(=O)CSc1nnc([C@@H](N)Cc2c[nH]c3ccccc23)o1 | inactive
4 | CC(Cc1ccc(O)cc1)NCC(O)c1ccc(O)c(O)c1 (stereo unspecified) | inactive
5 | CCOC(=O)C1(CCOc2ccccc2)CCN(Cc2cccc(O)c2)CC1 | inactive
6 | CN1CCN(CCOC2c3ccccc3CSc3ccc(Cl)cc32)CC1 (stereo unspecified) | inactive
